Hits are enriched below; roughly 2.3% of the tested compounds scored in any of these assays.
SENP6 block: inhibitors of human SENP6 protease; Recombinant SENP6 catalytic domain, aminoluciferin luminescence; inhibition, % at 10 µM; hit rate 1.8% among 330,000; AID 2599;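 active = inhibition above about 50% at the single tested dose, limit read from the data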;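 note: plate controls were DMSO wells with enzyme for no effect and DMSO wells lacking enzyme for full effect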
LGR2 inh: Drosophila LGR2 receptor signaling inhibition; inhibition, % at 9.99 µM; AID 720647; HEK293 LGR2, CRE-luciferase, bursicon-stimulated, 4 h; hit rate 0.35% among 380,000;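 active = drop in luminescence signal, shown as inhibition above about 50% in the replicate tests, limit read from the data, passing the limit was not always enough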;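 note: agonist challenge used bursicon conditioned medium at about half maximal strength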
SENP8 block-1: inhibitors of human SENP8 protease; Q96LD8; purified SENP8, Z-RLRGG-aminoluciferin cleavage, luminescence; inhibition, % at 10 µM; hit rate 1.2% among 330,000; in the data active = inhibition above about 50%
SENP7 block: inhibitors of human SENP7 protease; recombinant SENP7, Z-RLRGG-aminoluciferin luminescence, 40 min; inhibition, % at 5 µM; hit rate 1.5% among 330,000; AID 434973;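 active = inhibition above about 50% at the single test dose, limit read from the data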;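 note: plate controls were DMSO with enzyme for no effect and no enzyme buffer wells for full effect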
Target sequence (Q9BQF6 706-1050 limits assumed): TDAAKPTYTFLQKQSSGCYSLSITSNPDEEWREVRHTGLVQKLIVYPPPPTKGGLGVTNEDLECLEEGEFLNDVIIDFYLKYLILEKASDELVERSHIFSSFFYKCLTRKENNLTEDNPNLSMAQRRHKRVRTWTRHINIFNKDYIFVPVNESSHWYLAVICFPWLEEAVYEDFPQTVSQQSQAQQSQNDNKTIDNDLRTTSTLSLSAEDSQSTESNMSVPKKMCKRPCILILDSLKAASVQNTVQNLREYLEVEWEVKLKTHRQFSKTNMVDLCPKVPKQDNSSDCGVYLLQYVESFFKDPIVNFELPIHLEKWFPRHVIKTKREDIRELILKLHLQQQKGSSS
HSP90 refold inh: inhibitors of HSP90 luciferase refolding in rabbit reticulocyte lysate; hit rate 0.91% among 290,000; luciferase refolding luminescence, 3 h; inhibition, % at 5.6 µM; AID 1789;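 active = inhibition above the screen-wide mean plus 3 SD, computed separately per campaign, cut at about 16% in these data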;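 note: 0% = DMSO wells and 100% = 60 µM geldanamycin wells; inhibitors lower the luminescence because luciferase stays unfolded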
SENP8 block-2: blocks human SENP8 cleavage of Nedd8 substrate | Q96LD8 | recombinant SENP8, Nedd8 substrate fluorescence | inhibition, % at 20 µM | hit rate 0.64% among 360,000; in the data active = inhibition mostly above about 40%, no sharp cut-off; inactive = mostly below about 27%
SENP8 conf: human SENP8 inhibition, confirmed | hit rate 40% among 6,200 | shares compounds with SENP7 block | inhibition, % at 12.5 µM | Recombinant SENP8, Z-RLRGG-aminoluciferin luminescence, 60 min;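 active = mean inhibition across replicates above about 50%, limit read from the data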
SENP6 confirm: human SENP6 inhibition, confirmed. shares compounds with SENP7 block. recombinant SENP6, Z-RLRGG-aminoluciferin luminescence. inhibition, % at 12.5 µM. hit rate 58% among 6,200. AID 488915
SENP7 confirm: human SENP7 inhibition, confirmed; hit rate 69% among 6,200; recombinant SENP7, Z-RLRGG-aminoluciferin luminescence, 40 min; AID 488917; shares compounds with SENP7 block; inhibition, % at 12.5 µM
Casp3 select: selectivity test for SENP inhibitors: human caspase-3 inhibition | purified caspase-3, Z-DEVD-aminoluciferin luminescence, 60 min | shares compounds with SENP7 block | hit rate 60% among 6,200 | AID 488918 | inhibition, % at 12.5 µM;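 active = mean inhibition above about 50%, limit read from the data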;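 note: plate controls were enzyme with DMSO for no effect and wells without caspase-3 for full effect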
Target sequence (P42574 28-227 limits assumed): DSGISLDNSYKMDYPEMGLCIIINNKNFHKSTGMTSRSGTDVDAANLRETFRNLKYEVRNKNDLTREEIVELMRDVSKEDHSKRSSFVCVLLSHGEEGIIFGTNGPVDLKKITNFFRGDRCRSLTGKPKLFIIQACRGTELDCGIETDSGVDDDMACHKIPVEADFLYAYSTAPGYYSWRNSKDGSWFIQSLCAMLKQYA
Luc interf: interferes with luciferase luminescence in SENP counter-screen; shares compounds with SENP7 block; Pre-incubated SENP8/Z-RLRGG-aminoluciferin, luciferase luminescence interference; inhibition, % at 12.5 µM; hit rate 39% among 6,200;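 active = mean inhibition above about 50% when retested at one dose, limit read from the data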;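 note: plate controls were DMSO wells with completed reaction for no effect and substrate without enzyme for full effect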
* hit, by the source's call; / = no result given.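 Rule for the calls, unless noted: active = mean inhibition above about 50% in the one-dose retest (limit read from the data); inactive = the rest.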

SMILES	SENP6 block	LGR2 inh	SENP8 block-1	SENP7 block	HSP90 refold inh	SENP8 block-2	SENP8 conf	SENP6 confirm	SENP7 confirm	Casp3 select	Luc interf
O=C(Nc1ccc(Cl)cc1)Nc1cccc2nsnc12	91.7*	-92.5	90.6*	94.0*	-2.2	-83.5	-12.6	91.4*	88.1*	81.7*	47.2
CC(=Nc1cccc(C)c1)c1sc2ccccc2c1O	62.9*	/	43.6	38.1	1.2	-73.4	72.9*	73.7*	88.4*	47.6	31.9
COc1cc(OC)cc(C(=O)Nc2cc(NC(=O)c3ccco3)ccc2OC)c1	-8.7	/	4.4	-2.6	0.0	-13.4	/	/	/	/	/
O=C(/C=C/c1ccco1)Nc1ccccc1C(=O)Nc1cccc(C(=O)O)c1	10.8	14.5	-3.8	0.9	0.1	-13.7	/	/	/	/	/
COc1cccc(/C=N/Nc2snc(SC)c2C#N)c1O	99.4*	20.2	96.1*	96.2*	-1.1	-254.8	94.7*	98.0*	100.5*	93.5*	79.4*
CC(/C=N/NC(=O)c1ccccc1F)=C\c1ccccc1	57.7*	-105.4	27.9	42.9	-0.4	2.2	48.0	41.1	70.1*	52.4*	53.6*
C/C=C/c1ccc(C2[C@@H]3CN(S(=O)(=O)c4cn(C)cn4)C[C@H]2N3)cc1 (stereo partly drawn)	/	12.3	/	/	/	/	/	/	/	/	/
CC(C)N=C1NN=C(c2ccc(F)cc2)CS1	65.0*	-18.8	73.2*	78.8*	3.1	4.3	84.3*	85.1*	99.1*	95.8*	89.0*
O=C(c1cc(-c2ccc(O)cc2)on1)N1CCCCCC1	12.6	-64.5	-13.7	-11.5	12.3	-1.2	/	/	/	/	/
COc1cccc(-c2nnc(N)o2)c1	-33.8	14.4	-4.2	-7.1	-3.6	6.4	/	/	/	/	/
CC(=O)N(C)C[C@H]1Oc2cc(C#CC(C)(C)O)ccc2S(=O)(=O)N([C@H](C)CO)C[C@H]1C	/	-5.1	/	/	/	/	/	/	/	/	/
COc1ccc2c(c1)Cc1sc(NC(=O)c3ccco3)nc1-2	91.7*	/	88.0*	94.6*	-1.7	-13.8	27.2	46.1	87.3*	63.7*	78.4*
O=C(NNC(=O)c1cc2cc(Br)ccc2oc1=O)c1ccc(O)cc1O	-12.2	3.3	1.2	-1.7	-2.5	20.9	/	/	/	/	/
COc1ccc2c(c1)C(=O)c1ccccc1CO2	56.2*	-68.6	23.1	-5.2	1.0	-10.7	70.4*	74.5*	91.1*	66.8*	67.3*
C[C@@H]1CN([C@@H](C)CO)C(=O)c2cc(NC(=O)Nc3ccc4c(c3)OCO4)ccc2O[C@H]1CN(C)Cc1ccncc1	/	16.6	/	/	/	/	/	/	/	/	/
O=C(Nc1ccccc1)c1ccc(-c2ccccc2Cl)o1	65.9*	-151.8	21.3	60.2*	-0.5	11.6	4.8	24.2	81.8*	38.1	1.3
CN(CC(=O)Nc1cccc(F)c1)C(=O)c1ccc2c(c1)OCCO2	19.3	-28.2	15.6	2.9	/	10.7	/	/	/	/	/
Cc1ccc(C(=O)Nc2nc3ccccc3s2)s1	91.0*	/	73.5*	85.3*	15.7	-112.6	56.7*	83.1*	96.9*	75.9*	49.2
CC(C)COc1ccc(C(=O)Nc2sc3c(c2C(=O)O)CC(C)(C)OC3)cc1	29.8	-1.2	27.9	-0.8	0.6	-372.6	/	/	/	/	/
Cc1ccc(C(=O)c2sc3nsc(C)c3c2N)cc1	56.7*	/	26.8	52.7*	-1.6	15.6	12.0	26.7	60.0*	41.0	10.7
C[C@@H]1CCCCO[C@@H](CN(C)C(=O)Cc2ccccc2)[C@@H](C)CN([C@@H](C)CO)C(=O)c2cc(NC(=O)CCC(F)(F)F)ccc2O1	/	2.3	/	/	/	/	/	/	/	/	/
COC(=O)C1=C(CN2CCc3ccccc32)NC(=O)NC1c1cc(C)ccc1C (stereo not drawn)	-4.2	/	-2.7	0.3	7.9	-8.0	/	/	/	/	/
CCOC(=O)Cc1csc(N/N=C\c2ccccc2OC)n1	67.7*	-5.9	26.0	45.4	1.4	-187.8	57.5*	53.9*	79.4*	41.6	54.8*
Cc1noc(C)c1NC(=O)N(C)C[C@@H]1OCCCC[C@H](C)Oc2ccc(NC(=O)Nc3ccc(F)cc3)cc2C(=O)N([C@H](C)CO)C[C@@H]1C	/	1.9	/	/	/	/	/	/	/	/	/

Bioassay records: PubChem BioAssay, several laboratories
